In ChEMBL document CHEMBL1201862, “PubChem BioAssay data set” (2004):
Where “and” joins values, the source holds several entries; their conditions need not be identical. Identical values can stand only once. The whole screen tested about 310,000 compounds, of which about 11,000 (3.5%) were called active. Roughly 4% stayed inconclusive and do not appear here. This is one part of a sample in which actives are shown more often than they occur. The rule behind the calls is not given here.

These compounds were tested against T1, 4'-phosphopantetheinyl transferase ffp (Bacillus subtilis) (UniProt Q9F4F7) (assay: qHTS Assay for Inhibitors of Bacillus subtilis Sfp phosphopantetheinyl transferase (PPTase).).
T1 sequence (whole entry): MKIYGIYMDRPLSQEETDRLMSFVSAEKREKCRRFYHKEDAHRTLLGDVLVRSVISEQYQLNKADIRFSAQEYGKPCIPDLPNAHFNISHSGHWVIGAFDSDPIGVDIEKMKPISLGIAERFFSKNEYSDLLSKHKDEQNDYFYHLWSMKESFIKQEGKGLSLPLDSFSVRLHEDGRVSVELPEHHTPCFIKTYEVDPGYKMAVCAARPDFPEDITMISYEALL
Assay type: functional
`N[C@@H](CCC(=O)O)C(=O)O` was tested, and the Potency was 50.1 µM (active).
For `N[C@H](CCC(=O)O)C(=O)O`, the Potency was 44.7 µM (active) and 56.2 µM (active).
